GFP derepression: qHTS Assay for Epigenetic Modulators. mouse C127i GFP locus derepression, cytometry, 30 h. Potency, µM (highest dose often 46.1 µM). 68,000 compounds, 0.09% hits. AID 597, 2007
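Read-out is the number of GFP-positive cells, scored as fluorescent objects 20 to 120 um wide, reflecting derepression of a silenced CMV-GFP reporter in murine C127i cells after 30 h compound exposure at 37 C.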
Ub-GFP proteasome: Ubiquitin-GFP Assay; Ubiquitin-GFP reporter cells, proteasome inhibition, GFP fluorescence; response scale: untreated = 0%, 10 µM MG-132 = 100%; Potency, µM (top dose mostly 45.9 µM), actives largely listed as activators; 67,000 tested, under 10 active; active means well fitted activation curve with a large enough effect, not every such curve was filed as active; inconclusive means small, poorly fitted or top-dose-only effect, or another doubt; inactive means no such curve, though single readings can be large or run the other way
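GFP accumulation read-out: laser plate cytometry counting ubiquitin(G76V)-GFP-expressing U2OS cells after 4 hr compound exposure at 37 °C. Titrations spanned 46 uM to 2.9 nM; 0% = basal, 100% = 10 uM MG-132; concentration-response curves fitted.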
HBB splice mod: qHTS Assay for Modulators of Hemoglobin Beta Chain Splicing; HBB splicing reporter cell assay, activation; EGFP reporter with mutant IVS2-654 intron; response scale: normalised to 500 nM splice-correcting PNA; Potency, µM (series often up to 46.1 µM), hits mostly activators; 65,000 compounds, 0.06% hits
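Compounds were applied for 2 days to HeLa EGFP-654 cells, 500/well in Optimem with 2% FCS. The reporter's EGFP is disrupted by mis-splicing of beta-globin intron IVS2-654. Readout: summed well GFP fluorescence from 488 nm laser scanning; reference was 500 nM antisense […] 654 PNA.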
GBA activity: Glucocerebrosidase | Potency, µM | 48,000 compounds, 1.1% hits | Lysosomal acid glucosylceramidase (Homo sapiens), P04062 | purified enzyme, resorufin glucoside fluorescence (screen aimed at inhibitors), 20 min; in the data active means potency below about 15 µM; inconclusive means mostly about 16 µM to 33 µM;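 further: the screen sought inhibitors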
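Normal human glucocerebrosidase (0.2 nM final) was assayed with resorufin β-D-glucopyranoside (30 uM final) in 50mM citric acid/KH2PO4, 10mM sodium taurocholate, 0.01% tween-20, pH 5.9. Compounds were titrated; fluorescence (Ex 548, Em 600) read after 20 min at RT.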
FLuc inh: qHTS Assay for Inhibitors of Firefly Luciferase; Luciferin 4-monooxygenase (Photinus pyralis), P08659; purified firefly luciferase, luminescence, 8 min; 72,000 compounds, 2.2% hits; Potency, µM (series often up to 57.1 µM), most hits filed as inhibitors; AID 411, 2009; further: nearly all actives have a fitted effect of over 40% in size
Target sequence (P08659 whole entry, looked up): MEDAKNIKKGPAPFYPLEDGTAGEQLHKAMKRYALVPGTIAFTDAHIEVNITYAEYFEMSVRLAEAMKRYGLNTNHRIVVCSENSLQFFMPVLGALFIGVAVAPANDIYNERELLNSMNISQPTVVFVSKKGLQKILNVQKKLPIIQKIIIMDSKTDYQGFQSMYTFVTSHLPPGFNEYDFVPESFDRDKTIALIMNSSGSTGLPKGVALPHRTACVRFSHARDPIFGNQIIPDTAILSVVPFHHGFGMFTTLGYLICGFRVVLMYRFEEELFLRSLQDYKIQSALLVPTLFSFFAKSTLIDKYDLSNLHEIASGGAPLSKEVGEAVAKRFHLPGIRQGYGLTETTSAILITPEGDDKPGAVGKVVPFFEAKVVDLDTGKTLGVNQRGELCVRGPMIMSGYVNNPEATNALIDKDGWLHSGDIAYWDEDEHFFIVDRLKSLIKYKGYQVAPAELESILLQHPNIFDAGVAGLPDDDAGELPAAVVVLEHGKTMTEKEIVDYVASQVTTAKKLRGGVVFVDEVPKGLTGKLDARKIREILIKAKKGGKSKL
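Here, luciferase activity is measured as luminescence following an 8 min room-temperature reaction at 10 uM ATP, pH 7.2. Every library sample is titrated.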
Bst PK mod: Pyruvate Kinase; purified pyruvate kinase, luminescence ATP production; ribose 5-phosphate activator present at AC10; Potency, µM; 51,000 compounds, 1.2% hits; AID 361, 2006; in the data active means potency below about 11 µM; inconclusive means mostly about 12 µM to 25 µM;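 the screen sought inhibitors and activators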
Large screens that a line does not name were inactive. Rows were chosen to be rich in hits. Some 3.3% of all compounds tested hit in one or more screens of this group. Unless noted, the call rests on the fitted dose curve; in most records, active means well fitted curve in the direction sought with a large enough effect; inconclusive means small, poorly fitted or top-dose-only effect, or another doubt; inactive means no such curve, though single readings can be large; an effect the other way counts as inactive or inconclusive.

Cc1ccc(Cn2nnc3c(=O)[nH]c(C4CCN(S(=O)(=O)c5ccc(F)cc5)CC4)nc32)cc1	GBA activity 5.49
Cc1nc2scc(-c3cccs3)c2c(=O)o1	none (no result: GBA activity, Bst PK mod)
COCCN1Cc2cccc(C(=O)Nc3ccc(S(=O)(=O)N4CCCCCC4)cc3)c2C1=O	GBA activity 15
Cc1cc(C(=O)COc2cccc(-n3cnnn3)c2)c(C)n1-c1ccccc1	FLuc inh 12.6µM (no result: Bst PK mod)
O=C(CSc1ncnc2sc3c(c12)CCCC3)c1ccco1	FLuc inh 32µM (no result: Bst PK mod)
O=C(Nc1nc(-c2ccccn2)cs1)c1ccc(Cl)s1	none (no result: GFP derepression, GBA activity, Bst PK mod)
Cc1sc2ncnc(Sc3nnnn3-c3ccccc3)c2c1C	GBA activity 9.19
CC(=O)N1CN(CCCn2ccnc2)Cc2c1sc1c2CCCC1	GBA activity inconclusive
Clc1ccccc1-c1nc(-c2cccnc2)no1	FLuc inh 13µM, Bst PK mod inconclusive
Cn1cccc1C(=O)Nc1nc(-c2ccccn2)cs1	GFP derepression inconclusive, FLuc inh 20µM
Cc1ccccc1OCC(=O)Nc1cccc(N(C)S(C)(=O)=O)c1	FLuc inh 20µM (no result: Bst PK mod)
CC(C)c1ccc(NC(=O)c2cccnc2)cc1	FLuc inh 16µM (no result: GBA activity, Bst PK mod)
Cn1c(-c2ccc3ccccc3n2)nc2cnccc21	FLuc inh 13µM, Bst PK mod inconclusive
CS(=O)(=O)c1ccc(CNC(=O)[C@@H]2C[C@H]2[C@@H](NP(=O)(c2ccccc2)c2ccccc2)c2ccccc2)cc1	none (no result: GFP derepression, Ub-GFP proteasome, GBA activity, FLuc inh, Bst PK mod)
O=C(O)[C@@H]1Cc2c([nH]c3ccccc23)[C@@H](CCCCO)N1	none (no result: GBA activity, Bst PK mod)
CC(C)=NOC[C@@H](O)COCc1ccco1	none (no result: GFP derepression, Ub-GFP proteasome, GBA activity, Bst PK mod)
CNC(=O)[C@@H]1O[C@@H](n2cnc3c(NCc4ccc(N)cc4)ncnc32)[C@@H](O)[C@H]1O	none (no result: GBA activity, Bst PK mod)
CC(C)c1cc(C(=O)Nc2cc(Cl)ccc2O)no1	FLuc inh 16µM (no result: Bst PK mod)
CC(=O)c1cccc(NC(=O)c2cc(C(C)C)on2)c1	FLuc inh 16µM (no result: GBA activity, Bst PK mod)
O=c1c(-c2cc(F)cc(F)c2)nc2cnc(N3CCOCC3)nc2n1C1CC1	none (no result: GBA activity, Bst PK mod)
CC(C)Cc1cc(C(=O)Nc2cc(Cl)ccc2Cl)no1	none (no result: GFP derepression, GBA activity, Bst PK mod)
COc1cc(NC(=O)c2cc(C(C)C)on2)cc(OC)c1OC	none (no result: GBA activity, Bst PK mod)
Nc1ccc2nc(-c3ccc(Cl)cc3)[nH]c2c1	FLuc inh 3.98µM (no result: GFP derepression, GBA activity, Bst PK mod)
O=C(O)CCCCCNc1nc(=S)[nH]c2ccccc12	GBA activity 7.7
Nc1nc2c(c(=O)[nH]1)CN(c1ccc(S(N)(=O)=O)cc1)CN2	none (no result: GBA activity, Bst PK mod)
COCCN1Cc2cccc(C(=O)Nc3cccc(OC)c3)c2C1=O	none (no result: Bst PK mod)
CO[C@@H]1COC(=O)[C@@H](C)COC(=O)[C@@H](C)NC(=O)C/C=C\[C@@H]1C	none (no result: GFP derepression, Ub-GFP proteasome, GBA activity, Bst PK mod)
CC(C)(C)c1ccc(O)c(N)c1	none (no result: Ub-GFP proteasome, HBB splice mod, GBA activity)
COc1cccc(-c2nnc(NC(=O)c3ccc(S(=O)(=O)N4CCOCC4)cc3)o2)c1	none
c1ccc(-c2ccc(-c3nc(-c4ccncc4)no3)cc2)cc1	FLuc inh 3.2µM (no result: GBA activity, Bst PK mod)
COc1cccc(-c2nnc(Nc3nc4c(F)cccc4s3)o2)c1	FLuc inh 13µM
O=C(c1ccccc1)c1nnc(-c2ccccc2F)o1	FLuc inh 3.98µM, Bst PK mod 8.49
CCc1ccc(-c2nc(-c3ccncc3)no2)cc1	FLuc inh 5µM (no result: GBA activity, Bst PK mod)
C=CCn1cnc2c(c1=O)c1nc3ccccc3nc1n2/N=C/c1cccc(OC)c1	none (no result: Bst PK mod)
CC(=O)OC[C@@H]1O[C@H](CCO/N=C(\C)CCN2CCCCc3nc(C)c(C)cc32)C=C[C@@H]1OC(C)=O	none (no result: GFP derepression, Ub-GFP proteasome, GBA activity, Bst PK mod)
CCCCOc1ccc(-c2nnc(-c3ccncc3)o2)cc1	Bst PK mod 5.6
COc1cccc(-n2nnc3c(=O)n(Cc4ccc(C)cc4)cnc32)c1	none
O=C(CCn1c(=O)sc2ccccc21)Nc1nccs1	FLuc inh 20µM (no result: Bst PK mod)
Cc1cc(NC(=O)CSc2ccc(-c3nc4cc(C)c(C)cc4[nH]3)cn2)no1	GFP derepression inconclusive, FLuc inh 0.32µM
N[C@H](Cc1cc(I)c(Oc2cc(I)c(O)c(I)c2)c(I)c1)C(=O)O	none (no result: GBA activity, Bst PK mod)
Cc1ccccc1-c1ccc2ncnc(N(C)Cc3ccco3)c2c1	none (no result: GBA activity, Bst PK mod)
COc1cc(/C=c2\sc3nc(-c4ccncc4)nn3c2=O)ccc1OC(C)=O	FLuc inh 3.2µM (no result: Bst PK mod)
C=CCOC(=O)C(C(C)=O)C(NC(=O)OC)c1ccco1 (stereo not given)	none (no result: GFP derepression, Ub-GFP proteasome, GBA activity, FLuc inh, Bst PK mod)
CCOC(=O)c1cnc2c(-c3ccccc3)cnn2c1N	FLuc inh 2.5µM, Bst PK mod 2.3 (no result: HBB splice mod)
COC(=O)COc1cccc(-n2cnnn2)c1	none
CCOc1ccc(-c2nnc(N)o2)cc1	none (no result: Bst PK mod)
CN1CCN(c2ncc3nc(-c4cccc(C#N)c4)c(=O)n(CCC#N)c3n2)CC1	none (no result: GBA activity, Bst PK mod)
COC(=O)c1ccc(C(NC(=O)OCc2ccccc2)/C(=C/[C@@H](C)C(=O)NCc2ccc(OC)c(O)c2)c2cccnc2)cc1 (stereo not given in full)	none (no result: GFP derepression, Ub-GFP proteasome, GBA activity, FLuc inh, Bst PK mod)
O=C(CSc1ncnc2sc3c(c12)CCCCC3)NCc1ccco1	none
C[N+](C)(C)CCC(=O)c1cccc2ccccc12	GFP derepression inconclusive (no result: GBA activity, Bst PK mod)
CC(C)c1cc(C(=O)Nc2cccc(Cl)c2)no1	FLuc inh 13µM
CCOC(=O)c1ccc(NC(=O)c2cc3ccccc3o2)cc1	FLuc inh inconclusive (no result: GBA activity, Bst PK mod)
